Compound activity: PubChem BioAssay, National Center for Advancing Translational Sciences (NCATS)
A selection: hits, their analogues and other compounds. The true share with any hit is near 19%.
IL-1B inflam inh – blocks inflammasome-driven IL-1 beta release; THP-1 LPS/ATP IL-1B secretion, AlphaLISA, 16 h; stronger effect = lower value; activity change, % at 57.5 µM; 360,000 compounds, 4.7% hits; in the data active means activity change below about -50%; inconclusive means mostly about -30% to -49%
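THP-1 cells pretreated 1 hr with compounds (up to 57.5 uM final), then stimulated with LPS (250 ng/mL final) plus ATP (1.25 mM final); secreted IL-1B measured by AlphaLISA after 16 hr, decreased signal indicating inhibition.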
DT40 TDP1 CPT – growth inhibition of DT40 Tdp1-/-;hTDP1 cells with camptothecin (screen for TDP1 inhibitors) | Potency, µM (doses to about 46.2 µM), for the others: at the highest dose activity change, negative = growth inhibition, usual class: inhibitors | 420,000 compounds, 12% hits | chicken DT40 Tdp1-/-;hTDP1 cells + 20 nM CPT, ATP luminescence, 48 h; further: potency means the concentration at half of the fitted maximal effect; nearly all actives have a fitted effect of over 55% in size
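Chicken DT40 Tdp1-/- cells stably complemented with human TDP1 were seeded at 400 cells/well in medium containing 20 nM camptothecin, exposed to pin-transferred compounds, and grown at 37 °C for at least 48 hr. Viability was read as ATP luminescence.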
DT40 TDP1 no CPT – qHTS for Inhibitors of human tyrosyl-DNA phosphodiesterase 1 (TDP1): qHTS in cells in absence of CPT; DT40 Tdp1-/- hTDP1 cells, no CPT, ATP luminescence, 48 h; Potency, µM (series often up to 46.2 µM), inactives show at the highest dose activity change, negative = growth inhibition, most hits filed as inhibitors; 420,000 compounds, 15% hits; AID 686978, 2013; further: potency means the concentration at half of the fitted maximal effect; nearly all actives have a fitted effect of over 55% in size
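No-CPT arm: Tdp1-/-;hTDP1 DT40 cells (400/well) plus compounds, incubated ≥48 hr at 37 °C. Readout CellTiter-Glo luminescence.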
TDP1 block – blocks human tyrosyl-DNA phosphodiesterase 1; 350,000 compounds, 0.28% hits; Potency, µM (top dose mostly 130 µM), for the others: at the top dose activity change, negative = inhibition, hits mostly inhibitors; AID 485290; recombinant TDP1, AlphaScreen DNA substrate cleavage; further: potency means the concentration at half of the fitted maximal effect; nearly all actives have a fitted effect of over 40% in size
Target sequence (Q9NUW8 whole entry, looked up): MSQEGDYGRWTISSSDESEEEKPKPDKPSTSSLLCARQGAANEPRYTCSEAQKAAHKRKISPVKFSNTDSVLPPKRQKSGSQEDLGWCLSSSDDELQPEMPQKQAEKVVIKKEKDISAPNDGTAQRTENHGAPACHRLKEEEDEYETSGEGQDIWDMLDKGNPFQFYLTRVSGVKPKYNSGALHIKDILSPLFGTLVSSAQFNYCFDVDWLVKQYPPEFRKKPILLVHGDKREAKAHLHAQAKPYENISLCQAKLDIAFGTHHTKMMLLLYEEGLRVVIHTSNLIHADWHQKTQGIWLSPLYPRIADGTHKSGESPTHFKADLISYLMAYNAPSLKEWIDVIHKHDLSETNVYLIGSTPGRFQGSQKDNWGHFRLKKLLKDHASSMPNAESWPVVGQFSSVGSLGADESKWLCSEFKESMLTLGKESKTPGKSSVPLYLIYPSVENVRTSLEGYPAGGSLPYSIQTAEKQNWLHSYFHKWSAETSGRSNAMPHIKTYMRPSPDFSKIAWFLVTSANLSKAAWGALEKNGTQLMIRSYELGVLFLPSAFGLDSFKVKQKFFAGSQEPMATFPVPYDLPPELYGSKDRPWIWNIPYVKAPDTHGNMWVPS
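Compounds were preincubated with Tdp1 (1 nM final) for 15 min at room temperature before substrate (15 nM final) started a 5 min reaction; beads (10 ug/ml final) were then added for 10 min before AlphaScreen detection.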
ELG1 repair inh – ELG1-dependent DNA repair inhibition; HEK293T ELG1-luciferase reporter, luminescence, 16 h; DNA damage induced by 5-fluorouridine; Potency, µM (top dose mostly 46.1 µM), for the others: at the top dose activity change, negative = inhibition, hits mostly inhibitors; 330,000 compounds, 2.3% hits; AID 504467; further: potency means the concentration at half of the fitted maximal effect; nearly all actives have a fitted effect of over 55% in size
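Luminescence from the luciferase reporter, measured 30 min after ONE-Glo reagent at room temperature, was the read-out. Beforehand, 2,000 cells per well were exposed for 16 hr at 37 °C to 5-fluorouridine together with compound or vehicle.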
Giardia killer – Giardia lamblia killing; Giardia lamblia trophozoite viability; activity change, % at 7.66 µM, hits read low; 340,000 compounds, 0.15% hits; in the data active means activity change below about -80%; inconclusive means between about -30% and that limit;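 further: parasites exposed to compound for two days anaerobically before the ATP read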
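Viability, read as ATP luminescence: trophozoites at 100 cells/well, compound added, 48 hrs anaerobic at 37 deg C, then 15-30 min room-temperature development before reading.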
* hit, by the source's call; ? = inconclusive; . = no result given; ! = repeats disagree; [ ] = another dose, or the depositor's remark. Unless noted, the call rests on the fitted dose curve; in most records, active means well fitted curve in the direction sought with a large enough effect; inconclusive means small, poorly fitted or top-dose-only effect, or another doubt; inactive means no such curve, though single readings can be large; an effect the other way counts as inactive or inconclusive. On the % scale 0 is the no-effect control and ±100 the full control effect.

SMILES	IL-1B inflam inh	DT40 TDP1 CPT	DT40 TDP1 no CPT	TDP1 block	ELG1 repair inh	Giardia killer
COc1cc(-c2ccc(-[n+]3nc(-c4ccccc4)nn3-c3ccc([N+](=O)[O-])cc3)c(OC)c2)ccc1-[n+]1nc(-c2ccccc2)nn1-c1ccc([N+](=O)[O-])cc1	.	2.7µM*	6µM*	.	.	.
Cc1ccc(-c2nc(CN3C(=O)CN=C(c4ccccc4)c4ccccc43)c(C)o2)cc1	.	?	18µM*	9%	.	.
COc1cc2c3cc1Oc1c(OC)c(OC)cc4c1[C@@H](Cc1ccc(O)c(c1)Oc1ccc(cc1)C[C@@H]3N(C)CC2)N(C)CC4	.	?	-22%	10%	.	.
c1ccc(-c2nn(-c3ccccc3)[n+](-c3ccccc3)n2)cc1	15	0.58µM*	0.41µM*	.	.	4
C=CCOc1c(Cl)cc(CNc2ccc3[nH]c(=O)[nH]c3c2)cc1OC	0	13µM*	?	8%	?	-13
CN1C(=O)CN=C(c2ccccc2Cl)c2cc(Br)ccc21	7	-28%	-15%	.	?	3
O=C1CN=C(c2ccccc2)c2cc(Br)ccc2N1Cc1cc(=O)n2ccccc2n1	-15	?	?	2%	1%	?
O=C1CN=C(c2ccccc2)c2ccccc2N1Cc1ccc(C(F)(F)F)cc1	5	22µM*	?	3%	-6%	-4
Cc1oc(-c2ccccc2Cl)nc1CN1C(=O)CN=C(c2ccccc2)c2ccccc21	?	?	21µM*	5%	?	12
COc1ccc(-n2c(C)cc(C(=O)C[N+]34CCN(CC3)CC4)c2C)cc1	-20	18%	?	6%	?	4
COc1ccc(NC(=O)c2ccc(NC(=O)c3nc4nccc(C)n4n3)cc2)cc1	-5	0%	-6%	-1%	?	-24
COC(=O)[C@@H]1[C@@H]2C[C@H]3c4[nH]c5cc(OC)ccc5c4CCN3C[C@@H]2C[C@H](OC(=O)/C=C\c2cc(OC)c(OC)c(OC)c2)[C@H]1OC	.	.	.	19%[21 µM]	.	.
CC12CCC3C(CC=C4CC(O)CCC43C)C1C/C(=C\c1cccc(F)c1)C2=O (stereo not given)	4	?	15µM*	-3%	8%	-1
COc1cc2c3cc1Oc1cc(ccc1O)C[C@@H]1c4c(cc(OC)c(O)c4Oc4ccc(cc4)C[C@H]3N(C)CC2)CCN1C	18	4.1µM*	4.6µM*	6%	-8%	0
CCCCCCCCCCCCCCCCOC[C@@H](O)COP(=O)([O-])OCC[N+](C)(C)C	.	-15%[4.12 µM]	0%[4.12 µM]	4%	.	.
CN(C)C1(c2nnnn2CCOC(=O)Nc2ccc(Cl)cc2)CCCCC1	-29	?	18µM*	0%	?	-2
COC(=O)c1ccc(COC(=O)c2nn(C)c(=O)c3ccccc23)cc1	19	?	?	-3%	4%	-1
COc1ccc(-n2nnnc2C(c2cccc(OC)c2OC)N2CCC(n3c(=O)[nH]c4ccccc43)CC2)cc1 (stereo not given)	-22	8.2µM*	5.2µM*	.	.	.
COc1cc2c3cc1Oc1c(OC)c(OC)cc4c1[C@@H](Cc1ccc(OC(=O)c5ccc([N+](=O)[O-])cc5)c(c1)Oc1ccc(cc1)C[C@@H]3N(C)CC2)N(C)CC4	.	.	.	11%	.	.
COc1ccc(-c2nn(CCC#N)cc2C(=O)NCc2ccccc2)cc1[N+](=O)[O-]	-12	1%	15%	.	3%	?
CCCC(=O)Cl	.	.	.	6%	.	.
CCOc1c(Cl)cc(CNC(C)C(O)c2ccccc2)cc1OC (stereo not given)	-6	-12%	-12%	-1%	-6%	-28
CC1(C)C2C[C@@H](O)[C@]3(C)C(CC[C@@]4(C)[C@H](c5ccoc5)C[C@H]5O[C@]543)[C@@]2(C)[C@@H](O)C[C@H]1O (stereo not given in full)	.	-18%[9.04 µM]	-19%[9.04 µM]	9%	.	.
Cc1ccc(C(=O)n2c(N)nc3ccccc32)cc1	-2	?	?	5%	?	-81*
C[C@@H]1O[C@H](C[N+](C)(C)C)C[C@@H]1O	.	16%	-5%	5%	.	.
SMILES	IL-1B inflam inh	DT40 TDP1 CPT	DT40 TDP1 no CPT	TDP1 block	ELG1 repair inh	Giardia killer
COc1ccc(-c2nc(CN3C(=O)CN=C(c4ccccc4)c4ccccc43)c(C)o2)cc1	.	?	18µM*	9%	.	.
CSc1nc2ccccc2n1C(=O)Oc1ccccc1	4	?	-18%	0%	7%	-4
O=c1[nH]c2ccccc2n1C1CCN(C(c2ccccc2OC(F)(F)F)c2nnnn2-c2ccc3c(c2)OCCO3)CC1 (stereo not given)	-56*	7.3µM*	4.6µM*	.	.	.
O=[N+]([O-])c1ccc(C(c2ccc([N+](=O)[O-])cc2)c2ccc([N+](=O)[O-])cc2)cc1	-7	7.3µM*	12µM*	.	.	2
COc1ccc2cc1Oc1ccc(cc1)C[C@H]1c3cc(c(OC)cc3CCN1C)Oc1c(OC)c(OC)cc3c1[C@H](C2)N(C)CC3	-96*	5µM*!	11µM*!	11%	5%	-26
C#C[C@]1(O)CCC2C3C(=O)C=C4C(Cl)=CCC[C@]4(C)C3CC[C@@]21C (stereo not given in full)	-90*	16µM*	10µM*	.	.	-17
O=C(Cc1ccc(Cl)c(Cl)c1)N1CCCC[C@H]1CN1CCCC1	.	27µM*	27µM*	12%[56.1 µM]	.	.
Cc1ccc(-c2nc(CN3C(=O)CN=C(c4ccccc4)c4cc(Cl)ccc43)c(C)o2)cc1	.	?	?	6%	.	.
CCOc1c(Cl)cc(CNc2ccc(S(N)(=O)=O)cc2)cc1OC	27	?	16µM*	0%	?	1
C[N+]1=Cc2cc3c(cc2CC1)OCO3	.	5%	-10%	10%[56.1 µM]	.	.
COc1cc2c3c(c1OC)Oc1ccc(cc1)C[C@H]1c4c(cc(OC)c(OC)c4Oc4ccc(cc4)C[C@@H]3N(C)CC2)CCN1C	-3	16µM*	18µM*	2%	2%	14
N.N.N.N.N.N.N.N.N.N.N.N.N.N.O.O.[Cl-].[Cl-].[Cl-].[Cl-].[Cl-].[Cl-].[Ru].[Ru].[Ru]	.	.	.	15%[56.1 µM]	.	.
CCC(=O)c1ccc(OCC(=O)N2CCN(CC(=O)Nc3ccccc3C(F)(F)F)CC2)cc1	10	?	15µM*	-2%	16µM*	1
CC(C)NCC(O)c1ccc([N+](=O)[O-])cc1 (stereo not given)	.	1%	-11%	.	.	.
